According to the supplement of paper PMC9446081:
± gives the standard deviation of the averaged measurements.

What was measured:
Assay in all cases: relative enzymatic activity vs untreated control (fraction); higher = less inhibition
Conditions in all cases: 100 µM; incubation time: 2 h at 37 C
DNA gyrase = test system: DNA gyrase
Description: (§1)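 In vitro enzymatic inhibition assays (ProFoldin kits) for 12 purified essential E. coli enzymes or complexes, each treated with 218 active antibacterial compounds at 100 µM for 2 h at 37°C. Read-outs were fluorescence or absorbance (phosphate detection, dye binding), converted to activity via standard curves and expressed relative to untreated DMSO controls.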

DNA helicase = DNA helicase (UniProt P0ACB1)
Description: as §1

DNA ligase = DNA ligase (UniProt B1XA82)
Description: as §1

DNA polymerase = DNA polymerase (UniProt P10443)
Description: as §1

DNA primase = DNA primase (UniProt P0ABS7)
Description: as §1

GlmU = GlmU (UniProt A7ZTU1)
Description: as §1

Guanlyate kinase = Guanlyate kinase (UniProt Q0TBG1)
Description: as §1

MurA = MurA (UniProt Q3YX52)
Description: as §1

MurD = molecular target: T1, MurD (UniProt P14900)
T1 sequence (whole entry): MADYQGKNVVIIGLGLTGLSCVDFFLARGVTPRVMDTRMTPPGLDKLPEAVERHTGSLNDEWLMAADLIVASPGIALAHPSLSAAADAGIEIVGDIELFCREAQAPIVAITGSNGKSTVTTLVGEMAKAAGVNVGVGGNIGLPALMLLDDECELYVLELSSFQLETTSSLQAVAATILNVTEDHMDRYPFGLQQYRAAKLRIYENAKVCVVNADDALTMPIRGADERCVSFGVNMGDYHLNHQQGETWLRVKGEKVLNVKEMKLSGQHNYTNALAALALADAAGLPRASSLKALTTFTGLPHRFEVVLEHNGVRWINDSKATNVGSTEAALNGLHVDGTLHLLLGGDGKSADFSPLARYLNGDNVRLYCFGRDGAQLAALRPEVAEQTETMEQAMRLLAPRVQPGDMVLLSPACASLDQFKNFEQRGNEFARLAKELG
Description: as §1

MurF = molecular target: T2, MurF (UniProt P11880)
T2 sequence (whole entry): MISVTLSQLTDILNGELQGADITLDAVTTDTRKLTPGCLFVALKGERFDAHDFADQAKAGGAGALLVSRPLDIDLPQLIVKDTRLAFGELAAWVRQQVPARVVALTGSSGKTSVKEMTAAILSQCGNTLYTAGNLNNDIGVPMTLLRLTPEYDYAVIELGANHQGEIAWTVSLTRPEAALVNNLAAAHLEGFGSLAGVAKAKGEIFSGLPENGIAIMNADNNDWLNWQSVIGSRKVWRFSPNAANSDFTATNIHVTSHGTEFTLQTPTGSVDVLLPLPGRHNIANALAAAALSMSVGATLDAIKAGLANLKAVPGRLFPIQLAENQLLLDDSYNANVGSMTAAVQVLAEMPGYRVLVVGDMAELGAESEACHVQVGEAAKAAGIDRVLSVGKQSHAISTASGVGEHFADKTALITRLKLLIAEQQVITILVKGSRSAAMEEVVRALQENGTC
Description: as §1

RNA polymerase = test system: RNA polymerase
Description: as §1

MurA, sequence (Q3YX52 whole entry): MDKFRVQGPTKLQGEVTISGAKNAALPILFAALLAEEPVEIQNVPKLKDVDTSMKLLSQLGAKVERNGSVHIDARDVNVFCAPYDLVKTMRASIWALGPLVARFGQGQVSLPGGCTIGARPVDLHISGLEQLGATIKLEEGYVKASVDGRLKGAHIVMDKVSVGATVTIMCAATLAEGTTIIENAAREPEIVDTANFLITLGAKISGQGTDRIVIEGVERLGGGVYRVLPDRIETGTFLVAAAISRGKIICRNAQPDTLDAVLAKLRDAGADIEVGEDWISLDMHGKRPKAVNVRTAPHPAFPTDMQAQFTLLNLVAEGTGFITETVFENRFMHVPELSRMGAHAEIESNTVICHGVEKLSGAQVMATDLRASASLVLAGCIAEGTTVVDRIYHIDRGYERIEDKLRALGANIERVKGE
GlmU, sequence (A7ZTU1 whole entry, looked up): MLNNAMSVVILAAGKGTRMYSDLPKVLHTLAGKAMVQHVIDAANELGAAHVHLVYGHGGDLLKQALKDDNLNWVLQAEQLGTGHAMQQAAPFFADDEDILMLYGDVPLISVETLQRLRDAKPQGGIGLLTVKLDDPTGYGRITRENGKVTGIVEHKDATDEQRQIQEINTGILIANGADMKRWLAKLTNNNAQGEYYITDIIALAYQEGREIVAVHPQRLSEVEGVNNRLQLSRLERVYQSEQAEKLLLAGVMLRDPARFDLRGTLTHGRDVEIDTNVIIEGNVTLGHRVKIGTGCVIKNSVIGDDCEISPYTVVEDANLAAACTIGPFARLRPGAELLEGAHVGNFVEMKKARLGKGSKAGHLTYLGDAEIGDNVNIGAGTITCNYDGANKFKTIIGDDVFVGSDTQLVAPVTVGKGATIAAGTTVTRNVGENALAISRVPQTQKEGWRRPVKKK
DNA polymerase, sequence (P10443 whole entry): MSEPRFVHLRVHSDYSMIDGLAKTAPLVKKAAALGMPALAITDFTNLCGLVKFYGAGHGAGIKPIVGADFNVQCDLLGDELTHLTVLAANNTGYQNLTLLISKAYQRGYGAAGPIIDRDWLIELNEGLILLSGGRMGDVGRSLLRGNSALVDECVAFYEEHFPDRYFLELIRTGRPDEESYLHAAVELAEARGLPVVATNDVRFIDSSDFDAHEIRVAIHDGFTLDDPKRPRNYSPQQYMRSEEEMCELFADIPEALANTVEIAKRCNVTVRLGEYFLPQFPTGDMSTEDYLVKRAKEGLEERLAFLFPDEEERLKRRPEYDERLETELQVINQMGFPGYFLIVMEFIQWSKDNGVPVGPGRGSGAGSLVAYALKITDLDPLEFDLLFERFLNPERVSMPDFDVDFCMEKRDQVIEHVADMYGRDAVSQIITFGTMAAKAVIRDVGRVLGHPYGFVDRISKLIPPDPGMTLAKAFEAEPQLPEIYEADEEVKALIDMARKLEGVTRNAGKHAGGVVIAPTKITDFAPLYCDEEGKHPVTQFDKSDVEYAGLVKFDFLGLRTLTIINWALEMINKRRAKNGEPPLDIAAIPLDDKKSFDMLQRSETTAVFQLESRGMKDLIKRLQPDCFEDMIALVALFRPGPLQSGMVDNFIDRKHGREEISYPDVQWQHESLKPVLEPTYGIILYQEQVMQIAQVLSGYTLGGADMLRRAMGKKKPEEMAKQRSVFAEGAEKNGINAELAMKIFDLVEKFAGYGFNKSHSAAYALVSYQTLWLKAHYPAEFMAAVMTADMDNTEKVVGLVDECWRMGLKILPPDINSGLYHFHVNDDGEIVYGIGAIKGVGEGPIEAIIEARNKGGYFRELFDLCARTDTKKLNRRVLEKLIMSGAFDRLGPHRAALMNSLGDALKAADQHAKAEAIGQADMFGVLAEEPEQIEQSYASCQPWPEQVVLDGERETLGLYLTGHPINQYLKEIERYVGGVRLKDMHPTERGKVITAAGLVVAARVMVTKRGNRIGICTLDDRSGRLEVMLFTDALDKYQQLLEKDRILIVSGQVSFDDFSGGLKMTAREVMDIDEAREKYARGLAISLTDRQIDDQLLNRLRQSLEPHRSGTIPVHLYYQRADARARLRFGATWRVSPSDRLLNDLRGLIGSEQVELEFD
DNA helicase, sequence (P0ACB1 whole entry): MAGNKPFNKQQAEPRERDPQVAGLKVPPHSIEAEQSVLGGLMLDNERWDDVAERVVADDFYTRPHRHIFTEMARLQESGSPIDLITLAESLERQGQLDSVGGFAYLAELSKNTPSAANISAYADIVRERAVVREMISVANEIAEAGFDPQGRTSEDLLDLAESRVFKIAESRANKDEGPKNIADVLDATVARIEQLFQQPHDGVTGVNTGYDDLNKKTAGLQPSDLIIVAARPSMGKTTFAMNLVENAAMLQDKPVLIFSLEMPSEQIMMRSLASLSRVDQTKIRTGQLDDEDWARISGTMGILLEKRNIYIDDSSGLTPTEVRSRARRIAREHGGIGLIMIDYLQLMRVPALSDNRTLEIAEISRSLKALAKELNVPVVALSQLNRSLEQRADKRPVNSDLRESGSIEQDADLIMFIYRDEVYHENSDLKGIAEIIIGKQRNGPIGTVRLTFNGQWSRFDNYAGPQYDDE
DNA primase, sequence (P0ABS7 whole entry): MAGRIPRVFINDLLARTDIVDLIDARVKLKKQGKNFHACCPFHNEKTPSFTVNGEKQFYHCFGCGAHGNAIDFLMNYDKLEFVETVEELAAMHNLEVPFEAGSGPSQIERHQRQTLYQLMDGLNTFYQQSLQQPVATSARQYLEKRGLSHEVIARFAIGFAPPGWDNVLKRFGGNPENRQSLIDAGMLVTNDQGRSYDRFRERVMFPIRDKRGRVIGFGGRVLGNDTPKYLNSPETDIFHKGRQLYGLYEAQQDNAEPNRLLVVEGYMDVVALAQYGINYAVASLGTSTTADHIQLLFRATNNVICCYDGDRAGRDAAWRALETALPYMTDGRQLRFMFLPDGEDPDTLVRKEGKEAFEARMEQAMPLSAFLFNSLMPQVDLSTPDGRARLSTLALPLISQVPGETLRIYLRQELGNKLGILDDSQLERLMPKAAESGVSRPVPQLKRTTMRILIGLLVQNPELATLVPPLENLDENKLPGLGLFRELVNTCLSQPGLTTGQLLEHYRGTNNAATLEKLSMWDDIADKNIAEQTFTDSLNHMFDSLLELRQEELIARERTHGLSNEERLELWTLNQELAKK
Guanlyate kinase, sequence (Q0TBG1 whole entry): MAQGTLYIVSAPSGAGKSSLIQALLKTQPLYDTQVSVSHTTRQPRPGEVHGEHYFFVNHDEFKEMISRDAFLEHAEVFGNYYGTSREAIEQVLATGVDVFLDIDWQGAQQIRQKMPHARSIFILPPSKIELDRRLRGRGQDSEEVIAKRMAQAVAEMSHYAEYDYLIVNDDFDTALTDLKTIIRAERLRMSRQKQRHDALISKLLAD
DNA ligase, sequence (B1XA82 whole entry): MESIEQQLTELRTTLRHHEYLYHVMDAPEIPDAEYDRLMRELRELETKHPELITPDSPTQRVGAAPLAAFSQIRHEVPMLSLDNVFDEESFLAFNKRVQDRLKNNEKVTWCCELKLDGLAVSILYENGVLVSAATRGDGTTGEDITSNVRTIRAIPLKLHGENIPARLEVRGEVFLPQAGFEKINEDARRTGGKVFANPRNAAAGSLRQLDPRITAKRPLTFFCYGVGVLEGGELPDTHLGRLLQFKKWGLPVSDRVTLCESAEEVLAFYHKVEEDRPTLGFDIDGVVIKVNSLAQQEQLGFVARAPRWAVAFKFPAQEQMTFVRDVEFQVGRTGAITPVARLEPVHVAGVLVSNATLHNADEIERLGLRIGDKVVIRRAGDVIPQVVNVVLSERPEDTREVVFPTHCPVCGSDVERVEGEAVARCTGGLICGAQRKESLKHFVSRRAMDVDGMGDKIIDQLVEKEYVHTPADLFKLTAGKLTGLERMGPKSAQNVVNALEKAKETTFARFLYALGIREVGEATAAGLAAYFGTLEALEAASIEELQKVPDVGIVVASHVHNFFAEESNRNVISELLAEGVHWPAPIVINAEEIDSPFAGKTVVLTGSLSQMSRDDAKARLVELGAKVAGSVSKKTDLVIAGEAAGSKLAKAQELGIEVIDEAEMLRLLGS

Row | SMILES | relative enzymatic activity (DNA gyrase) | relative enzymatic activity (DNA helicase) | relative enzymatic activity (DNA ligase) | relative enzymatic activity (DNA polymerase) | relative enzymatic activity (DNA primase) | relative enzymatic activity (GlmU) | relative enzymatic activity (Guanlyate kinase) | relative enzymatic activity (MurA) | relative enzymatic activity (MurD) | relative enzymatic activity (MurF) | relative enzymatic activity (RNA polymerase)
1 | O=C1OCCN1N=Cc1ccc([N+](=O)[O-])o1 | 1.13 ± 0.099 | 0.454 ± 0.088 | 1.02 ± 0.015 | 1.35 ± 0.37 | 0.747 ± 0.22 | 0.974 ± 0.017 | 1.01 ± 0.042 | 0.649 ± 0.12 | 0.565 ± 0.37 | 0.947 ± 0.16 | 0.941 ± 0.097
2 | CCC(C)C1NC(=O)C(CCNCS(=O)(=O)[O-])NC(=O)C(NC(=O)C(CCNCS(=O)(=O)[O-])NC(=O)C(NC(=O)C(CCNCS(=O)(=O)[O-])NC(=O)CCCCC(C)C)C(C)O)CCNC(=O)C(C(C)O)NC(=O)C(CCNCS(=O)(=O)[O-])NC(=O)C(CCNCS(=O)(=O)[O-])NC(=O)C(C(C)CC)NC1=O.[Na+].[Na+].[Na+].[Na+].[Na+] (stereo not given) | 1.1 ± 0.088 | 0.615 ± 0.27 | 1.08 ± 0.17 | 1.32 ± 0.34 | 0.766 ± 0.23 | 0.983 ± 0.022 | 1 ± 0.023 | 0.564 ± 0.14 | 0.591 ± 0.39 | 1.03 ± 0.3 | 0.919 ± 0.029
3 | COC1(NC(=O)C(C(=O)[O-])c2ccc(O)cc2)C(=O)N2C(C(=O)[O-])=C(CSc3nnnn3C)COC21.[Na+].[Na+] (stereo not given) | 1.04 ± 0.15 | 0.607 ± 0.17 | 1.25 ± 0.16 | 1.27 ± 0.34 | 0.693 ± 0.17 | 0.998 ± 0.085 | 1.02 ± 0.11 | 0.069 ± 0.017 | 0.584 ± 0.39 | 0.913 ± 0.23 | 0.848 ± 0.071
4 | Cn1cc(-c2[nH]c3cc(NC(=O)[C@H](N)C4CCCCC4)cc4c3c2C=NNC4=O)cn1 | 0.0124 ± 0.018 | 0.0463 ± 0.061 | 0.703 ± 0.085 | 0.083 ± 0.099 | ≤ 0 | 0.899 ± 0.013 | 0.0166 ± 0.0039 | 0.348 ± 0.12 | 0.599 ± 0.43 | 1.13 ± 0.017 | 0.191 ± 0.029
5 | NCC[C@H](O)C(=O)N[C@@H]1C[C@H](N)[C@@H](O[C@H]2O[C@H](CN)[C@@H](O)[C@H](O)[C@H]2O)[C@H](O)[C@H]1O[C@H]1O[C@H](CO)[C@@H](O)[C@H](N)[C@H]1O | 0.228 ± 0.0032 | 0.0994 ± 0.0019 | 0.871 ± 0.16 | 0.863 ± 0.26 | 0.508 ± 0.14 | 0.9473 ± 0.0079 | 0.438 ± 0.056 | 0.326 ± 0.1 | 0.608 ± 0.42 | 0.979 ± 0.24 | 0.699 ± 0.083
6 | C=C1c2cccc(O)c2C(=O)[C@@H]2C(=O)[C@]3(O)C(=O)[C@@H](C(N)=O)C(=O)[C@@H](N(C)C)[C@@H]3[C@@H](O)[C@H]12 | 0.554 ± 0.29 | 0.33 ± 0.051 | 0.848 ± 0.095 | 1.04 ± 0.31 | 0.707 ± 0.056 | 1.03 ± 0.018 | 0.679 ± 0.018 | 0.0871 ± 0.016 | 0.638 ± 0.46 | 1.06 ± 0.24 | 0.619 ± 0.015
7 | CCCC[P+](CCCC)(CCCC)Cc1ccc(NC(=O)[C@H](Cc2ccc3ccccc3c2)N/C(=N/C2CCCCC2)NC2CCCCC2)cc1 | 0.00696 ± 0.0098 | 0.0186 ± 0.0015 | 1.08 ± 0.094 | 0.73 ± 0.026 | 0.595 ± 0.0097 | 0.134 ± 0.011 | 0.223 ± 0.023 | 0.0355 ± 0.0073 | 0.167 ± 0.12 | 0.108 ± 0.017 | 0.346 ± 0.01
8 | Nc1nc(C(=CCC(=O)O)C(=O)NC2C(=O)N3C(C(=O)O)=CCSC23)cs1 (stereo not given) | 0.16 ± 0.14 | 0.257 ± 0.0059 | 1.1 ± 0.24 | 0.742 ± 0.27 | 0.682 ± 0.082 | 0.934 ± 0.01 | 0.901 ± 0.03 | 0.0583 ± 0.02 | 0.575 ± 0.39 | 0.958 ± 0.24 | 0.292 ± 0.037
9 | COc1cc2c(cc1OC)C(=O)C(CC1CCN(Cc3ccccc3)CC1)C2.Cl (stereo not given) | 0.363 ± 0.072 | 0.802 ± 0.32 | 1.19 ± 0.057 | 1.18 ± 0.28 | 0.713 ± 0.2 | 0.766 ± 0.067 | 0.892 ± 0.1 | 0.486 ± 0.059 | 0.456 ± 0.32 | 0.934 ± 0.17 | 0.85 ± 0.011
10 | Oc1c(Cl)cc(Cl)c2cccnc12 | 0.515 ± 0.28 | 0.476 ± 0.16 | 1.11 ± 0.24 | 1.11 ± 0.21 | 0.637 ± 0.12 | 1.21 ± 0.19 | 0.854 ± 0.039 | 0.88 ± 0.26 | 0.642 ± 0.46 | 0.98 ± 0.18 | 0.7619 ± 0.0022
